Measurements published in PubChem BioAssay (NCI).
The panel holds about 79,000 compounds, 15% with a hit somewhere; the sample as a whole holds those more often. Unmarked numbers belong to inactive results. Active and inactive are the calls of the source. No stated cut-off is given here; in the data, active means growth inhibition above about 70%; inactive means the rest.

How the values were obtained:
[1] = NCI Yeast Anticancer Drug Screen. Data for the rad50 strain (AID 155);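 further: 0% = growth of vehicle-only cultures of the same strain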; details: S. cerevisiae rad50 strain growth inhibition; at 50.0 µM; active compounds read high
Outline: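 Compounds were tested on a yeast strain with an engineered DNA damage repair alteration; the reported value is growth inhibition normalised to vehicle treatment.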

[2] = NCI Yeast Anticancer Drug Screen. Data for the mec2-1 strain (AID 157); details: S. cerevisiae mec2-1 strain, at 50.0 µM, active compounds read high
Outline: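 Strain: mec2-1 (DNA repair/cell cycle alteration). Compound exposure, then growth measured; inhibition expressed relative to vehicle.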

[3] = NCI Yeast Anticancer Drug Screen. Data for the sgs1 mgt1 strain (AID 161);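 further: 0% = growth of cultures given vehicle only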; details: S. cerevisiae sgs1 mgt1 strain, at 50.0 µM, active compounds read high
Outline: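 Read-out: growth inhibition vs vehicle controls. Cells: mutant yeast strain deficient in DNA damage repair.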

[4] = NCI Yeast Anticancer Drug Screen. Data for the cln2 rad14 strain (AID 165);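 further: 0% = growth equal to vehicle treated cultures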; details: S. cerevisiae cln2 rad14 strain, at 50.0 µM, active compounds read high
Outline: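 Compounds are applied to the cln2 rad14 yeast strain, and growth is then compared with that of vehicle-treated cultures to give inhibition.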

[5] = NCI Yeast Anticancer Drug Screen. Data for the bub3 strain (AID 167); details: S. cerevisiae bub3 mutant strain, at 50.0 µM, active compounds read high
Outline: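 Growth of a checkpoint-deficient yeast mutant is measured after compound exposure. Values represent inhibition relative to vehicle.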

[6] = NCI Yeast Anticancer Drug Screen. Data for the mlh1 rad18 strain (AID 175); details: S. cerevisiae mlh1 rad18 strain growth inhibition; at 50.0 µM; active compounds read high
Outline: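 Read-out is yeast growth inhibition, calculated against vehicle-only controls. The compound was applied to a strain engineered with DNA damage repair alterations.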

| SMILES | growth inhibition [1] | growth inhibition [2] | growth inhibition [3] | growth inhibition [4] | growth inhibition [5] | growth inhibition [6] |
| --- | --- | --- | --- | --- | --- | --- |
| N#CCCN(CCC#N)c1ccc(CC2C(=O)N(c3cccc(S(=O)(=O)O)c3)N=C2C(=O)O)cc1 (stereo unspecified) | -19.4% | -26.8% | -23.1% | 6.65% | -15.9% | -32.1% |
| O=C1NC(N2CCCCC2)=N/C1=C\c1ccccc1O | 5% | -25.3% | -2.85% | 15.1% | 5.5% | 89.7% (active) |
| O=c1[nH]c(O)c(/C=N/C(=S)NCc2ccccc2)c(=O)[nH]1 | -41% | -37.9% | -26.1% | 5.9% | -0.55% | -12.3% |
| N#CCCN(CCC#N)c1ccc(/C=C2\N=C(c3cc([N+](=O)[O-])ccc3Cl)N(S(=O)(=O)c3ccccc3)C2=O)cc1 | 23.2% | 16.3% | 3.5% | -47.4% | -1.35% | 28.1% |
| Cc1cc2c(cc1Cl)SSc1cc(Cl)c(C)cc1S(=O)(=O)Nc1nc(N)nn1C(O)n1nc(N)nc1NS2(=O)=O | 7.65% | 11.4% | 9.1% | 20.7% | 30.4% | 0.45% |
| Cc1c(CN2CCOCC2)c(CN2CCOCC2)c(C)n1-c1ccc(Cl)cn1 | -31.1% | 7.9% | -23.1% | -6.85% | -15.7% | 7.55% |
| N#CC(C(=O)O)C(c1c(Cl)cccc1Cl)C(C#N)C(=O)O (stereo unspecified) | 23.2% | -6.7% | -0.7% | -1.3% | 5.25% | 15.6% |
| O=C1CSC(c2cccnc2)N1CCN1C(=O)CSC1c1cccnc1 (stereo unspecified) | 3.75% | 4.15% | -11.5% | -2.4% | -1.6% | 19.4% |
| O=[N+]([O-])/C(Cl)=C(\NCCO)C(Cl)=C(Cl)Cl | 15.6% | 19% | 38% | 17.1% | 23.9% | -2.3% |
| O=C(O)c1cccc(C(=O)O)c1S(=O)Cc1ccccc1 (stereo unspecified) | 3.45% | -15.1% | 1.2% | -0.15% | -17.1% | 17.9% |
| C/C(=C1/CCOC1=O)c1cccc(/C(C)=C2\CCOC2=O)c1 | 3.9% | 3.55% | -3.05% | -29.4% | 5.35% | 2.75% |
| NC(=S)c1ccccn1 | 18.6% | 11.4% | 32.8% | -22.5% | 2.4% | 26.9% |
| CC1CN(C(=S)Nc2ccccc2)C(C)CN1CCO (stereo unspecified) | 58.5% | 1.6% | 14.2% | -39% | -3.9% | 16.6% |
| CCCCN1CSC(=S)N(CCCC)C1 | 39.5% | 45.5% | 59.2% | -10.4% | 51.4% | 37% |
| Cc1occ(Br)c(=O)c1O | 12.9% | 12.3% | 17.5% | 25.8% | -0.85% | 15.2% |
| CC(C)CCC[C@@H](C)[C@H]1CC[C@@]2(C)[C@@H]3CC[C@@H]4C(=O)CC[C@]4(C)[C@H]3CC[C@]12C | 31.3% | 1.5% | 41.5% | 26.8% | 1.6% | 42.1% |
| C=C(C)C1Cc2c(cc(O)c3c(=O)c4c(oc23)C(O)Oc2cc(OC)c(OC)cc2-4)O1 (stereo unspecified) | 9.15% | -0.95% | 0.9% | -3.85% | 2.85% | 16.9% |
| Cc1ccc(NC(=O)Nc2ccccc2Cl)cc1Cl | 12.6% | 17.5% | 6.1% | -20.4% | 4.75% | -4.55% |
| Cc1cc(=O)[nH]c(/N=C(\N)Nc2ccc(Br)c(C(F)(F)F)c2)n1 | 10.1% | 2.85% | -3.8% | 6.55% | -1.5% | 2.9% |
| CC(C)NC(=O)/C=C/C(=O)O | -16.1% | -20.4% | -41.2% | -7.4% | -11.2% | -9.1% |
| O=C(Nc1ccc(C2=NCCN2)cc1)c1cncc(C(=O)Nc2ccc(C3=NCCN3)cc2)c1 | 5.2% | 22.6% | 16.4% | 50% | 8.95% | 45.6% |

| SMILES | growth inhibition [1] | growth inhibition [2] | growth inhibition [3] | growth inhibition [4] | growth inhibition [5] | growth inhibition [6] |
| --- | --- | --- | --- | --- | --- | --- |
| C=CCSC(=S)Nc1nc2ccc(C)cc2s1 | -19.9% | 4.75% | 0.25% | 0.2% | -2.05% | 2.1% |
| CC(C)N(C(=O)c1ncccc1C(=O)c1ccccn1)C(C)C | -11.4% | -5.65% | -4.75% | -5.2% | -5.85% | -5.05% |
| CC(=O)Nc1cc(-c2ccccc2)ccc1O | 56.7% | 30.1% | 56.8% | 32.2% | 40.2% | 57.4% |
| Cc1c2occc2cc2c1oc(=O)c1cnccc12 | 0.95% | -0.15% | 1.85% | 21.2% | -4.95% | 14.9% |
| CC1CCC(=O)N1C (stereo unspecified) | -19.1% | -1.35% | -16.1% | -21.6% | -0.45% | -9.5% |
| CC(C)CCCC(C)C1CCC2C3CC=C4CC(OC(=O)C(Cl)(Cl)Cl)CCC4(C)C3CCC12C (stereo unspecified) | -7.65% | -7.55% | -0.7% | -27.1% | -28.1% | -5.4% |
| O=C1c2ccccc2-c2ccc(-n3c(=O)c4ccccc4c4ccccc4c3=O)cc21 | 28.6% | -1.7% | 29.8% | 16.1% | 8.35% | 25.4% |
| COc1ccc2c(c1)C13CCCC(C)(C(=O)NC1)C3CC2 (stereo unspecified) | -0.15% | -17.6% | -16.3% | 9% | 2.35% | -11.7% |
| O=C(O)CCC1CCc2cccc(O)c2C1=O (stereo unspecified) | 8.4% | 3.3% | 2.25% | 15.6% | 6.5% | -3.45% |
| CC1(C)N=C(N)N=C(N)N1c1ccc(-c2ccccc2)cc1 | 2.95% | 0.9% | 20.5% | -0.75% | 32.5% | 19.5% |
| O=C(O)c1ccccc1Sc1ccc([N+](=O)[O-])cn1 | 33.2% | 5.1% | 2.15% | -15.8% | 6.4% | 44.7% |
| CC12CC3CC(C)(C1)CC(SCCN=C(N)CCl)(C3)C2 | 98.5% (active) | 99% (active) | 99.3% (active) | 96.3% (active) | 99% (active) | 99.2% (active) |
| CC1=NOC(=O)/C1=C/c1ccc(C)cc1 | 33.6% | 20.8% | 23.4% | 2.55% | 13.7% | 8.05% |
| C=C(CN(C)C)C(=O)c1ccc(C(=O)C(=C)CN(C)C)cc1 | -1.4% | 6.85% | 2.2% | -2.15% | 0.65% | 6.4% |
| CC(C)c1ccc(/C=N\NC(=O)NNC(=O)c2ccccc2)cc1 | -3.05% | -4.25% | 11.6% | -95.8% | -2.85% | -8.25% |
| Cn1c2c(c(=O)n(C)c1=O)CCC(=O)N2 | 4.95% | 0.7% | -6.5% | -32.6% | -2.4% | -9.4% |
| CCOC(=O)CN(C=O)C(C)c1ccccc1 (stereo unspecified) | 13.1% | 18.4% | 4.4% | 3.7% | 33.6% | 20.9% |
| O=C1CC(O)(c2ccccc2)C(c2ccccc2)=C1c1ccccc1 (stereo unspecified) | 29.8% | 21.4% | 14.3% | 32.7% | -2.15% | 36.8% |
| Oc1ccc(C(O)CNCCCCCCNCC(O)c2ccc(O)c(O)c2)cc1O (stereo unspecified) | -17.2% | 6.65% | -2% | 6.5% | -1.45% | -4.65% |
| [CH3][Ge]([Cl])([c]1ccccc1)[c]1cccc2ccccc12 (stereo unspecified) | 25.2% | 12.4% | 10.8% | 10.2% | -0.15% | 7.5% |
